# Records with an inconclusive call do not appear. Calls of active or inactive are those of the source. Rule for the calls: active = hit-call score of the fitted dose curve at least 0.9, where 1 is the maximum; inconclusive = response in the unintended direction; inactive = score below 0.9.
# What was measured:
# [1] = ACEA_ER_AUC_viability: ACEA Biosciences xCELLigence Real-Time Cell Analysis on Estrogen Receptor Agonism for Viability (AID 2283782);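 note: continuous compound exposure with impedance area under curve over 80 h; hit means loss of impedance signal meaning reduced cell growth or viability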
# How it was run: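 T-47D human breast cells in phenol red-free RPMI1640 with 10% charcoal-stripped FBS were dosed with an 8-point 1:4 dilution series from 100 uM top final concentration, in duplicate. Impedance-based growth was followed for 80 h; AUC analysed versus DMSO.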
# [2] = STM_H9_NormalizedViability: Cytotoxicity Assessment at 120 hours in the Stemina devTOX quickPredict H9 human embryonic stem cell (hESC)-based Assay (AID 2283784)
# How it was run: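 Pluripotent H9 cells dosed, fresh medium plus compound q24h → cell layer read by CellTiter-Fluor → RFU blank-corrected, normalized to DMSO 0.1% mean. Loss-of-signal fit, DMSO as baseline.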
# [3] = target: AR (gene 367) (UniProt P10275); test: ACEA_AR_antagonist_80hr: ACEA Biosciences xCELLigence Real-Time Cell Analysis on Androgen Receptor Antagonism for Proliferation (AID 2283787);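 note: hits lower the impedance growth signal relative to DMSO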
# How it was run: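 Impedance readout (RT-CES), 80 h post-dose; loss-of-signal vs DMSO baseline. 22Rv1 cells in assay medium. Compounds: 8-pt 1:4 series, max 100 uM final, up to 0.5% DMSO; n = 2.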
# [4] = target: Estrogen receptor beta (Homo sapiens) (UniProt Q92731); test: ATG_hERb_XSP1: Attagene TRANS-FACTORIAL Multi-Species (XSP1) HepG2 Assay for human Estrogen Receptor (ESR2) (AID 2283788)
# How it was run: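 Read-out: reporter mRNA induction by RT-PCR, HpaI digestion and capillary electrophoresis fluorescence, fitted in positive direction relative to DMSO baseline. Human liver HepG2 cells expressing ERβ-Gal4 fusion, dosed 24 h, medium containing 3 nM 6-alpha-fluorotestosterone.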
# [5] = ATG_M_06_XSP1: Attagene TRANS-FACTORIAL Multi-Species (XSP1) HepG2 Assay for M06 Transcription Factor (Internal Marker) (AID 2283790)
# How it was run: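 Transfected HepG2 multi-reporter system treated 24 h in the presence of 3 nM 6-alpha-fluorotestosterone. The M06 internal marker transcript was quantified by RT-PCR with capillary electrophoresis as a background control, and gain of signal was scored versus DMSO.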
# [6] = ATG_M_61_XSP1: Attagene TRANS-FACTORIAL Multi-Species (XSP1) HepG2 Assay for M61 Transcription Factor (Internal Marker) (AID 2283797)
# How it was run: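 HepG2 cells transiently transfected with multiplexed GAL4-driven reporter units, dosed 24 h with 3 nM 6-alpha-fluorotestosterone present. Reporter mRNA quantified by RT-PCR, 6-FAM labelling, HpaI digestion and capillary electrophoresis; internal-marker background control, gain of signal versus DMSO.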
# [7] = target: GAL4 Transcription Factor (Internal Marker), GAL4 (gene 855828) (UniProt P04386); test: ATG_GAL4_XSP1: Attagene TRANS-FACTORIAL Multi-Species (XSP1) HepG2 Assay for GAL4 Transcription Factor (Internal Marker) (AID 2283789)
# Description: ATG_XSP1_multi-species_TRANS is a cell-based, multiplexed assay created by modifying the existing Attagene TRANS-FACTORIAL system to include a panel of nuclear receptors from some or all the following species: human (Homo sapiens), mouse (Mus musculus), frog (Xenopus laevis), zebrafish (Danio rerio), chicken (Gallus gallus), and turtle (Chrysemys picta). The ECOTOX-FACTORIAL format uses HepG2, a human liver cell line, with measurements taken at 24 hours after chemical dosing in a 24-well plate. Xsp1 included 3 nM 6-alpha-fluorotestosterone to partially stimulate the androgen receptor.ATG_GAL4_XSP1 is one of 29 assay components measured or calculated from the ATG_XSP1_multi-species_TRANS assay. It is designed to make measurements of mRNA induction, a form of inducible reporter, as detected with fluorescence intensity signals by Reverse transcription polymerase chain reaction (RT-PCR) and Capillary electrophoresis technology.This assay endpoint, ATG_GAL4_XSP1, was analyzed in the positive analysis fitting direction relative to DMSO as the negative control and baseline of activity. […] Furthermore, this assay endpoint can be referred to as a secondary readout, because this assay has produced multiple assay endpoints where this one serves a background control function. […]
# [8] = target: AR (gene 367) (UniProt P10275); test: ACEA_AR_agonist_80hr: ACEA Biosciences xCELLigence Real-Time Cell Analysis on Androgen Receptor Agonism for Proliferation (AID 2283783);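 note: hits increase impedance growth signal above DMSO baseline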
# How it was run: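 22Rv1 human prostate cancer cells were seeded after preconditioning in assay medium and monitored overnight, then dosed in an eight-point 1:4 dilution series from 100 uM (≤0.5% DMSO). Impedance-based growth was read at 80 h, gain-of-signal versus DMSO.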
# Chain of AR (gene 367) (P10275 whole entry, looked up): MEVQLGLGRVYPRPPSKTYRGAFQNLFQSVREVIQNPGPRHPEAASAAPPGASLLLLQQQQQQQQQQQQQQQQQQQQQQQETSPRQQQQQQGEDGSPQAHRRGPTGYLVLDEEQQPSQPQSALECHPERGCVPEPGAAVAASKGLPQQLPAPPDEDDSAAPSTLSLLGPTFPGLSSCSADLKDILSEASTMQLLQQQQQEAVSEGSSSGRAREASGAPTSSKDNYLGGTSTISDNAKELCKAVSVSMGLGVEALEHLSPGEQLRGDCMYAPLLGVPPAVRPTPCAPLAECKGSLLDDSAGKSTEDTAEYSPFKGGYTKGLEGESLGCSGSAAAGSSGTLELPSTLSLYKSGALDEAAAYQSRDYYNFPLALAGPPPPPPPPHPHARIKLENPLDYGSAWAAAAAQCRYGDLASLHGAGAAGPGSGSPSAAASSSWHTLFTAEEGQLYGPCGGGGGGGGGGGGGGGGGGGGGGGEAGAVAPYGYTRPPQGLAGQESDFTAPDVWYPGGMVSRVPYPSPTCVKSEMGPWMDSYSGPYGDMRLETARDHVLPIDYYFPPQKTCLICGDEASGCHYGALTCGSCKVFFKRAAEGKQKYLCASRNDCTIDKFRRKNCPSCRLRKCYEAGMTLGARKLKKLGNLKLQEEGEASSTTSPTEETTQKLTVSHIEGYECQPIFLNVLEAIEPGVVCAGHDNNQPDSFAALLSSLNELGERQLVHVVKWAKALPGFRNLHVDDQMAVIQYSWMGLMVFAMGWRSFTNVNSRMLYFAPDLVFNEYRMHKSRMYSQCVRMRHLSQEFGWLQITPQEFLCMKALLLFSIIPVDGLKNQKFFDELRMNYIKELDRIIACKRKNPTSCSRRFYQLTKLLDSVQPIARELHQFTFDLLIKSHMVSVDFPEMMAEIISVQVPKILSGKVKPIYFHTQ
# Chain of GAL4 Transcription Factor (Internal Marker), GAL4 (gene 855828) (P04386 whole entry, looked up, the tested form may be a part): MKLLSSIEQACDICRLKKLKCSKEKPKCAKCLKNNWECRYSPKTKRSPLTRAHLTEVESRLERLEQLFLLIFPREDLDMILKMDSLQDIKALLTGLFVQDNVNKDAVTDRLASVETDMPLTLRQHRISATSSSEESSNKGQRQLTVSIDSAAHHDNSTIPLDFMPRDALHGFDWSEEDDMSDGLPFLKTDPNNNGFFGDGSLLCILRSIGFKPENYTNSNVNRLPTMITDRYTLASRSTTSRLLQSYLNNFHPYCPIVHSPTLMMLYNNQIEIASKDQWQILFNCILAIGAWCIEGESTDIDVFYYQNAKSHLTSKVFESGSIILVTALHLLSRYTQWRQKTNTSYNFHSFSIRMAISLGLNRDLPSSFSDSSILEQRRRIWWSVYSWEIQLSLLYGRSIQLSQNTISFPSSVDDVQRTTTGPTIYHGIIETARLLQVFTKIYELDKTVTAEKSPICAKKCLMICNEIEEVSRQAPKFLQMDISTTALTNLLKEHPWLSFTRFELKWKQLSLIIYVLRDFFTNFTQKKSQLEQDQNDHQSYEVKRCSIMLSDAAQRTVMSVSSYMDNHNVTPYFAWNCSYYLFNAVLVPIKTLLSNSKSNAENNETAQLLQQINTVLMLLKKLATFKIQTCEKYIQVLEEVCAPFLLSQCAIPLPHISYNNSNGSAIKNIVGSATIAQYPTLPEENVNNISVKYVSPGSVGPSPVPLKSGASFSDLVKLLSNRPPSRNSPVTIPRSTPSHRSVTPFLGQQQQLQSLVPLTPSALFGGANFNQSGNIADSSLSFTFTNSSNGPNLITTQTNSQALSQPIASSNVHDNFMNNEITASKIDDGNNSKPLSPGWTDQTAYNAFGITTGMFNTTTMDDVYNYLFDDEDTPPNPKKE
# Chain of Estrogen receptor beta (Homo sapiens) (Q92731 whole entry, looked up, the tested form may be a part): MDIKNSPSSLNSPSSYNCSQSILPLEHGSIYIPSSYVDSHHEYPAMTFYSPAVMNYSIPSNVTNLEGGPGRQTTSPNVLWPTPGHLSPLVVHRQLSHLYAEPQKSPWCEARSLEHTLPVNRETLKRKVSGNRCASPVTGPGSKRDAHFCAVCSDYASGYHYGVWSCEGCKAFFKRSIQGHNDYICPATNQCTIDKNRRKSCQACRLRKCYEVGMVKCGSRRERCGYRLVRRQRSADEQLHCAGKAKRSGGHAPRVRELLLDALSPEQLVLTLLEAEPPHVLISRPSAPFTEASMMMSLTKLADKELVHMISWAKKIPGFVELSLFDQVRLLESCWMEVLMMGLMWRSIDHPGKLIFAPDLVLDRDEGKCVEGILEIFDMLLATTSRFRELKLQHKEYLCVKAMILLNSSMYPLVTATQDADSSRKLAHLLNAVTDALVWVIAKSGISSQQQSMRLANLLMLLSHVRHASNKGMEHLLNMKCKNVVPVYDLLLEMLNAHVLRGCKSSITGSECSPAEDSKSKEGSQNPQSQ
compound,measurement,setting,value
O=[N+]([O-])c1cc(C(F)(F)F)c(Cl)c([N+](=O)[O-])c1Nc1ncc(C(F)(F)F)cc1Cl,AC50,[1],3.24 µM (active)
same,AC50,[2],16.3 µM (active)
COc1ccc(C(=CC(=O)N2CCOCC2)c2ccc(Cl)cc2)cc1OC,outcome,[1],inactive
same,AC50,[3],15.8 µM (active)
CCOP(=O)(NC(C)C)Oc1ccc(SC)c(C)c1 (stereo unspecified),AC50,[3],40.5 µM (active)
CC(C)N(C(=O)SCC(Cl)=C(Cl)Cl)C(C)C,AC50,[1],77.3 µM (active)
same,outcome,[2],inactive
C[Si](Cn1cncn1)(c1ccc(F)cc1)c1ccc(F)cc1,AC50,[1],76.2 µM (active)
same,AC50,[2],80.6 µM (active)
Nc1c(Cl)cc([N+](=O)[O-])cc1Cl,AC50,[3],50 µM (active)
CC(C)[C@H](C(=O)O[C@H](C#N)c1cccc(Oc2ccccc2)c1)c1ccc(Cl)cc1,outcome,[2],inactive
C#CCC1=C(C)C(OC(=O)C2C(C=C(C)C)C2(C)C)CC1=O (stereo unspecified),AC50,[1],49.8 µM (active)
same,outcome,[4],inactive
same,outcome,[5],inactive
same,outcome,[6],inactive
CCCSP(=O)(OCC)SCCC,AC50,[3],34 µM (active)
N#CSCSC#N,AC50,[1],6.97 µM (active)
same,AC50,[2],20.5 µM (active)
same,AC50,[3],11.7 µM (active)
CCOP(=S)(OCC)Oc1cc(C)nc(C(C)C)n1,AC50,[1],82 µM (active)
same,AC50,[2],87.1 µM (active)
CCCOCC(=Nc1ccc(Cl)cc1C(F)(F)F)n1ccnc1,AC50,[1],23.1 µM (active)
same,outcome,[7],inactive
CCCCOC(=O)[C@@H](C)Oc1ccc(Oc2ccc(C#N)cc2F)cc1,outcome,[1],inactive
same,AC50,[2],93.9 µM (active)
C[N+]1(C)CCCCC1,outcome,[2],inactive
Cc1nn(-c2cc(NS(C)(=O)=O)c(Cl)cc2Cl)c(=O)n1C(F)F,outcome,[8],inactive
same,outcome,[2],inactive
CC(COc1ccc(Oc2ccccc2)cc1)Oc1ccccn1 (stereo unspecified),outcome,[1],inactive
same,outcome,[2],inactive
same,AC50,[3],66.3 µM (active)

# Source: PubChem BioAssay (EPA / NIEHS)
